This is a sample that favours compounds with a hit; in the whole collection about 5.8% have one here.
PINK1 expr mod = modulators of PINK1 expression; PINK1 immunofluorescence, high-content cytometry, 24 h; Potency, µM (top dose mostly 76.6 µM), for inactives: at the top dose activation (PINK1 increase), usual class: activators; 410,000 tested, 0.2% active; active = well fitted activation curve with a large enough effect; inconclusive = small, poorly fitted or top-dose-only effect; cell line not stated here; also: % of control where 0% means no effect; nearly all actives have a fitted effect of over 65% in size
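Cells are seeded, rested 12 hours, then given compound at five concentrations or DMSO for 24 hours. After fixation, blocking and antibody staining, PINK1 amount and mitochondrial localization are scored; CCCP serves as control.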
KB-V1 cytotox = KB-V1 MDR subline cytotoxicity | KB-V1 MDR cells viability, CellTiter-Glo, 72 h | Potency, µM (top dose mostly 46.1 µM), most hits filed as cytotoxic | 400,000 tested, 3.4% active; also: % is scaled to controls: 0 for no effect and ±100 for the full control effect; nearly all actives have a fitted effect of over 60% in size
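Drug-selected KB-V1 cells, grown in DMEM lacking phenol red with 10% FBS, receive compound titrations; after three days at 37 degrees C, surviving cell ATP is quantified by CellTiter-Glo luminescence and responses normalized and curve-fitted.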
SW480 rerep = DNA re-replication induction in SW480 cells | SW480 DNA re-replication, Hoechst DNA content imaging, 48 h | Potency, µM (series often up to 46.1 µM), without a hit: at the top dose re-replication activation, most hits filed as activators | AID 624297 | 340,000 tested, 1.8% active; also: % of control where 0% means no effect; nearly all actives have a fitted effect of over 55% in size
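DNA re-replication was detected as more nuclei of elevated Hoechst intensity after 48 hr exposure to compound (23 nL pinned per well of 250 cells).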
ALOX12 inh = blocks human arachidonate 12S-lipoxygenase; P18054; purified 12hLO, xylenol orange hydroperoxide absorbance; Potency, µM (top dose mostly 108 µM), for the others: top-dose activity change, negative = inhibition, most hits filed as inhibitors; 580,000 tested, 1.1% active; AID 1671190; also: % is scaled to controls: 0 for no effect and ±100 for the full control effect
Target sequence (P18054 whole entry, looked up): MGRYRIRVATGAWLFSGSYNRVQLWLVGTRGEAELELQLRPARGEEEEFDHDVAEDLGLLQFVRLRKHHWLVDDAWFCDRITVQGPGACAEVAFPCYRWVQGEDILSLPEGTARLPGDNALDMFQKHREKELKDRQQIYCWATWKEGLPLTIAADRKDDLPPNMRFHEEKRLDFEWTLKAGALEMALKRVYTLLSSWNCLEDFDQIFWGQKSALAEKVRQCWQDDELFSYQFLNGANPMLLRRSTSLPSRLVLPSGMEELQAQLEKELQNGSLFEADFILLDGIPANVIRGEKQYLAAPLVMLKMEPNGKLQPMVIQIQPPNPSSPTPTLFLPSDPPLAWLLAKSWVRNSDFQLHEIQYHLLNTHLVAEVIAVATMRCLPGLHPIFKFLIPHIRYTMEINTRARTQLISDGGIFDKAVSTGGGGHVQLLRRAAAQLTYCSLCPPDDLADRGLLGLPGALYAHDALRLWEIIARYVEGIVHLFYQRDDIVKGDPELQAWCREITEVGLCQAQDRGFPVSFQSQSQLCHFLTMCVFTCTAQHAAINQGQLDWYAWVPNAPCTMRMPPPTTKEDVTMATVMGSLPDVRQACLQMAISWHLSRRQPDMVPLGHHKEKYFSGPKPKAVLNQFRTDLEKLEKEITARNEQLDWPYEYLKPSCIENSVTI
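Hydroperoxide product was detected by ferrous iron/xylenol orange as the 573 to 405 nm absorbance ratio. Arachidonic acid at 40 uM (final) was turned over for 30 min at room temperature by 150 nM human 12hLO, pH 7.0 Hepes buffer, after 15 min compound preincubation.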
MCF10A rereplic = inducers of DNA re-replication in MCF 10A breast cells; MCF 10A DNA re-replication, Hoechst nuclear intensity, 48 h; 350,000 tested, 2.9% active; Potency, µM (doses to about 46.1 µM), without a hit: at the highest dose activity, positive = re-replication, hits mostly activators; AID 624296; also: % of control where 0% means no effect; nearly all actives have a fitted effect of over 50% in size
KB-3-1 cytotox = KB-3-1 parental cell cytotoxicity. KB-3-1 viability, CellTiter-Glo ATP luminescence, 72 h. Potency, µM (titrated, usually from 46.1 µM), most hits filed as cytotoxic. 400,000 tested, 1.4% active; also: % is scaled to controls: 0 for no effect and ±100 for the full control effect; nearly all actives have a fitted effect of over 60% in size
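Parental KB-3-1 viability, qHTS format: 72 h compound exposure, 37 °C; CellTiter-Glo; media-only wells and DMSO plates as controls; concentration-effect fits on corrected data.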
* marks the source's active call; other numbers are inactive results; i = inactive; u = inconclusive; x = no result given; [ ] = remark or other dose. Unless noted, calls follow the shape of the dose curve; as a rule, active = well fitted curve in the direction sought with a large enough effect; inconclusive = small, poorly fitted or top-dose-only effect, or another doubt; inactive = no such curve, though single readings can be large; an effect the other way counts as inactive or inconclusive. Potency is read from the fitted curve at half-maximal effect.

SMILES	PINK1 expr mod	KB-V1 cytotox	SW480 rerep	ALOX12 inh	MCF10A rereplic	KB-3-1 cytotox
COc1ccc(Br)cc1/C=c1\sc2nc(-c3ccco3)nn2c1=O	-1%	i	-2%	22µM*	21%	i
O=C(O)c1cccc(N/N=C/c2ccc(-c3ccccc3)cc2)c1	5%	i	3%	u	2%	i
COc1ccc(-c2cc(-c3nnc(COC(=O)C4CC4C)o3)c3ccccc3n2)cc1OC (stereo unspecified)	2%	u	16µM*	-15%	u	i
CSc1nnc(N2C(=O)C(O)=C(C(=O)c3ccco3)C2c2cccc(Cl)c2)s1 (stereo unspecified)	3%	i	-5%	40µM*	-2%	i
Cc1onc(-c2ccccc2)c1-c1ccnn1S(=O)(=O)c1ccc(Cl)cc1	0%	u	-50%	29%	-13%	i
O=C(NCc1ccccc1)c1cccc(S(=O)(=O)NCc2ccccc2)c1	4%	16µM*	-38%	-18%	-9%	i
Oc1ccccc1/C=N/NC(=S)NCCc1ccccc1	14%	u	u	0%	u	i
Fc1ccc(-n2[nH]nnc2=S)cc1N1CCCC1	x	i	-3%	8.9µM*	3%	i
CCCn1c(=S)[nH]c2cc(C(=O)N3CCN(C(=O)OCC)CC3)ccc2c1=O	1%	i	4%	0%	2%	i
Cc1ccc(S(=O)(=O)N(CC(=O)NCCC2=CCCCC2)Cc2ccccc2F)cc1	u	u	u	8%	u	i
Cc1ccc(C(=O)/C=C\N(C)C)cc1	x	x	x	56µM*	x	x
CN(C)c1ccc(CN[C@H]2[C@H](O)[C@@H](N(C)CCc3ccccn3)[C@@H]3OC[C@H]2O3)cc1	x	x	x	37%[176 µM]	x	x
CC#CCn1cc2c3c(cccc31)[C@H](CC(C)C)N[C@H](C(=O)NCCNC(C)=O)C2	x	x	x	110%[176 µM]	x	x
COc1ccc(S(=O)(=O)NCc2ccc(C(=O)N3CCc4ccccc4C3)cc2)cc1	-3%	5.8µM*	-4%	-3%	2%	u
CO/N=C/c1ccc(N2CCCC2)c([N+](=O)[O-])c1	0%	u	-5%	0%	-7%	i
COc1cccc2c1C(=O)c1c(O)c3c(c(O)c1C2=O)CC(O)(C(C)=O)CC3OC1CC(N(C)C)C(O)C(C)O1 (stereo unspecified)	-7%	7.3µM*	u	5%	-1%	u
O=C(N/N=C/c1cn(-c2ccccc2)nc1-c1cccnc1)c1ccc(F)cc1	3%	i	3%	459%	3.3µM*	i
COC(=O)[C@@]12C[C@@H](CC(=O)NCc3cccc4ccccc34)C(=O)N(Cc3ccc4c(c3)OCO4)C1=CCC(C)(C)C2	x	23µM*	x	2%	x	u
Cc1cc(N=Cc2c(O)n(-c3ccc(C)c(C)c3)c(=O)c3ccccc23)no1	x	x	x	-24%	x	x
CCOc1cc(C)c(CN2CCC3(C2)CN(C)C(=O)O3)cc1C(C)C (stereo unspecified)	x	x	x	59%	x	x
Cc1cccc(C(=O)Nc2ccc(C(=O)/C=C/c3cccnc3)cc2)c1	-1%	u	21µM*	u	u	i
COc1ccc(CCNC(=O)C2CCN(c3nc(Cl)nc4nc[nH]c34)CC2)cc1OC	x	x	x	-1%	x	x
O=[N+]([O-])c1ccc(Br)c(CN2CCN(c3ncc(Cc4ccccc4)cn3)CC2)c1	x	u	x	-20%	x	u
O=C(c1ccc(C(F)(F)F)cc1)N1CCN(c2ccc(N3CCOCC3)nn2)CC1	-1%	16µM*	-8%	-17%	14%	i
COc1ccc(C)cc1NC(=O)c1nnn(Cc2cccc(C(F)(F)F)c2)c1N	30%	i	11%	1%	2.1µM*	u
SMILES	PINK1 expr mod	KB-V1 cytotox	SW480 rerep	ALOX12 inh	MCF10A rereplic	KB-3-1 cytotox
O=C(Nc1ccc(F)cc1)Nc1ccccc1NS(=O)(=O)c1cccs1	0%	i	4%	-16%	7%	i
COc1ccc(N2CCN(Cc3nc4c(c(=O)n(C)c(=O)n4C)n3C(C)C)CC2)cc1	2%	i	x	-12%	x	16µM*
CC(C)CC(NC(=O)C(C)NC(=O)OCc1ccccc1)c1ccccc1 (stereo unspecified)	x	x	x	-37%	x	x
O=C(Nc1cccc(Cl)c1)c1ccc(Cn2c(=O)c3cccn3c3cccnc32)cc1	x	x	x	20%	x	x
COc1ccc(CCN(C)C(=S)NC(=O)c2ccc(F)cc2Cl)cc1OC	5%	15µM*	-10%	-10%	-6%	i
CC(C)(C)c1ccccc1NC(=O)CSc1ncnc2ccccc12	x	x	x	3%	x	x
CCOc1ccccc1OCC(=O)Nc1nnc(COC)s1	56%[38.3 µM]	18µM*	0%	u	5%	i
CCN(CC(=O)NCc1ccc(F)cc1)C(=O)/C=C/c1ccc(OC)c(S(=O)(=O)NC(C)C)c1	10%	i	8.2µM*	1%	1.8µM*	2.6µM*
CCC(C)Sc1ccc(-c2nc3ccccn3c2NCc2ccccc2)cc1OC (stereo unspecified)	u	u	-4%	x	21µM*	u
CCCC(C)c1c(-c2ccccc2)ncn1CCNC(C)=O (stereo unspecified)	x	x	x	61%	x	x
O=C(CSc1nc2ccccc2[nH]1)NC1CCCc2ccccc21 (stereo unspecified)	0%	i	0%	-14%	13%	i
CCN1CCN(CCOc2ccc3c(=O)c(-c4ccccc4)c(C)oc3c2)CC1	x	x	x	-10%	x	x
CCn1nc(NC(=O)c2ccncc2)c2cc3cc(C)ccc3nc21	3%	i	u	0%	8.2µM*	i
Cc1ccc(C(=O)NCC(C)(C)CNC(=O)c2ccc(C)o2)o1	x	x	x	-1%	x	x
Cn1c(=O)[nH]c(=O)c2c1nc(Nc1cccc(Cl)c1Cl)n2CC(=O)O	x	x	x	9%	x	x
Cc1[nH]c2ccccc2c(=O)c1C(=O)/C=C/c1ccccc1	-1%	15µM*	u	-16%	12µM*	u
Cc1ccc(S(=O)(=O)n2nc(-c3ccc(Cl)cc3)nc2NCc2ccco2)cc1	1%	u	10%	13µM*	21%	i
CC(C)NC(=O)CSc1nc(-c2ccccc2)[nH]c1S(=O)(=O)c1ccccc1	x	x	x	13%	x	x
CCOCCc1nn2c(=O)cc(COC(=O)c3ccccc3OC)nc2s1	-1%	i	x	6%	x	i
COc1ccccc1NC(=O)C(C)OC(=O)C1CCN(S(=O)(=O)c2ccc(C)c(C)c2)CC1 (stereo unspecified)	-2%	7.3µM*	-2%	-6%	15%	i
O=C(COC(=O)c1ccccc1)Nc1ncc([N+](=O)[O-])s1	1%	i	-2%	40µM*	1%	i
